Molecules are shown by their SMILES. About 83,000 compounds went through this panel and 20% of them were active in at least one assay; those are over-represented in the sample as a whole.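 Interpretation: 100, growth as untreated; towards 0, rising growth inhibition; 0, no net growth; 0 to -100, cell death. Compounds scoring below 10 were considered active.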 A number with no mark means an inactive call. Activity calls are given as the source filed them.

Some test systems named below: T-47D breast; BT-549 breast; MDA-MB-435 melanoma; SW-620 colon; MCF7 breast; HCT-116 colon; HCC-2998 colon; KM12 colon.
What all share (experiment): NCI-60 one-dose screen, 48 h (100 = growth as untreated, 0 = no growth, -100 = all killed)
Settings in all cases: 10 µM unless noted

Turning to `C=C1C(=O)O[C@H]2[C@H]1CC/C(COC(=O)CCSCCC(=O)OC/C1=C/CC[C@@]3(C)O[C@H]3[C@H]3OC(=O)C(=C)[C@@H]3CC1)=C\CC[C@@]1(C)O[C@@H]21`, the growth is 19.1% with T-47D breast; -9.47% (active) with BT-549 breast; 8.02% (active) with MDA-MB-435 melanoma; -23.5% (active) with SW-620 colon; 9.43% (active) in the assay with MCF7 breast; -60.2% (active) in the assay on HCT-116 colon. For the same molecule, the growth in the assay with HCC-2998 colon is -1.54% (active); with KM12 colon, 34.3%.

With `CCO/C=N/C1=C(C#N)C(c2ccc(OC)cc2)c2sc3c(F)cccc3c2O1` (stereo not given), the growth with T-47D breast is 35.4%; with BT-549 breast, 49.8%; in the assay on MDA-MB-435 melanoma, -42.8% (active); in the assay on SW-620 colon, 22.4%; in the assay with MCF7 breast, 12.9%; in the assay on HCT-116 colon, 33.8%. Also, the growth in the assay on HCC-2998 colon is 70.8%; with KM12 colon, 25.3%.

In the case of `COc1cc(CNC(=O)/C=C/C=C/c2ccc3c(c2)OCO3)ccc1OCc1cn(-c2ccc(C)c(C)c2)nn1`, the growth in the assay on T-47D breast was 80.5%; in the assay with BT-549 breast it was 88.3%; with MDA-MB-435 melanoma, 76.9%; with SW-620 colon, 92.1%; in the assay with MCF7 breast, 81.9%; in the assay with HCT-116 colon, 75.2%. Also, the growth with HCC-2998 colon is 98%; in the assay with KM12 colon, 84%.

Take `CC1(C)CC2=C3C=C[C@@H]4[C@@]5(C)CCC(=O)C(C)(C)[C@@H]5CC[C@@]4(C)[C@]3(C)CC[C@@]2(C(=O)O)CC1=O`: the growth with T-47D breast was 74.4%; in the assay with BT-549 breast it was 41.5%; with MDA-MB-435 melanoma, 49.4%; in the assay on SW-620 colon it was 66.9%; in the assay on MCF7 breast it was 57.3%; in the assay on HCT-116 colon, 64.6%. Besides, the growth in the assay with HCC-2998 colon is 84.3%; in the assay on KM12 colon, 78.3%.

Regarding `COC(=O)/C=C1/SC(=Nc2ccc(C)cc2)N(CCc2c[nH]c3ccc(O)cc23)C1=O`, the growth is 35% in the assay on T-47D breast; 9.38% (active) in the assay with BT-549 breast; 14.9% in the assay on MDA-MB-435 melanoma; 44.2% with SW-620 colon; 18.6% in the assay with MCF7 breast; 16.9% in the assay with HCT-116 colon. Further, the figures for the growth with HCC-2998 colon and with KM12 colon were 46.7% and 43.6%, respectively.

In the case of `CC1(c2ccccc2O)NN=C(/N=C/c2cccc([N+](=O)[O-])c2)N1C(Cc1c[nH]c2ccccc12)C(=O)O` (stereo not given), the growth is 91.1% with T-47D breast; 97.5% in the assay on BT-549 breast; 106% with MDA-MB-435 melanoma; 94.9% with SW-620 colon; 77.3% in the assay on MCF7 breast; 87% in the assay with HCT-116 colon. In addition, the results for the growth in the assay on HCC-2998 colon and with KM12 colon were 97.8% and 96.4%, respectively.

With `CCN(CC)CCOc1ccc(C(=C(C)c2ccc(Cl)cc2)c2ccc(OCCN(CC)CC)cc2)cc1`, the growth in the assay on T-47D breast was -66.4% (active); with BT-549 breast it was -50.6% (active); with MDA-MB-435 melanoma, -95.1% (active); in the assay with SW-620 colon, -75.6% (active); with MCF7 breast it was -76.5% (active); in the assay on HCT-116 colon, -94.1% (active). Moreover, the values for the growth in the assay with HCC-2998 colon and in the assay with KM12 colon were -91.2% (active) and -79% (active), respectively.

In the case of `O=S(=O)(NCCNc1cc(-c2c(-c3cccc(O)c3)nc3sccn23)ccn1)c1ccc(C(F)(F)F)cc1`, the growth was -1.89% (active) in the assay with T-47D breast; 26.6% with BT-549 breast; 10.7% in the assay on MDA-MB-435 melanoma; 47.3% in the assay with SW-620 colon; 16.2% with MCF7 breast; 26.6% with HCT-116 colon. Also, the growth with HCC-2998 colon is 70.6%; in the assay with KM12 colon, 26.7%.

With `Cc1ccc(/C=N/Nc2nc(Nc3ccccc3)nc(-n3nc(C)cc3C)n2)cc1`, the growth in the assay with T-47D breast was 7.35% (active); in the assay with BT-549 breast, -5.91% (active); in the assay with MDA-MB-435 melanoma, 41.8%; with SW-620 colon, 48.8%; with MCF7 breast it was 16.4%; in the assay with HCT-116 colon, 27.6%. Moreover, the values for the growth in the assay with HCC-2998 colon and in the assay with KM12 colon were 43.1% and 25.6%, respectively.

Consider `O=C1c2cc(Cl)ccc2S(=O)(=O)c2c(NCCCNCCO)nc3ccccc3c21`, for which the growth in the assay on T-47D breast is -60% (active); in the assay on BT-549 breast, 21.7%; in the assay with MDA-MB-435 melanoma, 2.67% (active); with SW-620 colon, -74.6% (active); with MCF7 breast it was -16.2% (active); in the assay with HCT-116 colon, -78% (active). Also, the growth in the assay with HCC-2998 colon was 78.5%; with KM12 colon, 20.1%.

Take `CC(C)(C)n1cc(-c2ccnc(NCCNS(=O)(=O)c3cccc(F)c3)c2)c(-c2ccccc2)n1`: the growth is 44.2% in the assay with T-47D breast; 93% in the assay with BT-549 breast; 99.8% in the assay on MDA-MB-435 melanoma; 94.2% in the assay on SW-620 colon; 67.8% with MCF7 breast; 79% in the assay with HCT-116 colon. For the same molecule, the results for the growth in the assay with HCC-2998 colon and with KM12 colon were 91% and 93.5%, respectively.

With `COc1ccc(/C=C2\C(=O)N=C3N2NC(c2cc(Br)ccc2O)C=C(C)N3c2ccccc2)cc1` (stereo not given), the growth was 89.6% in the assay on T-47D breast; 88% with BT-549 breast; 94.5% in the assay with MDA-MB-435 melanoma; 104% in the assay with SW-620 colon; 83.7% in the assay on MCF7 breast; 98.1% in the assay with HCT-116 colon. In addition, the growth in the assay on HCC-2998 colon is 87.1%; in the assay with KM12 colon, 102%.

`CCCCCCCCn1ccc2cc(NC(=O)Cn3cc(CN4CCCCC4)nn3)ccc21`: the growth in the assay on T-47D breast is -14.1% (active); in the assay on BT-549 breast, 71.6%; with MDA-MB-435 melanoma, -74.6% (active); in the assay with SW-620 colon, -66.1% (active); in the assay with MCF7 breast, 9.34% (active); in the assay on HCT-116 colon, 2.64% (active). Also, the growth in the assay with HCC-2998 colon was -70.4% (active); in the assay on KM12 colon, 19%.

On to `Cc1cccc2c1NC(=O)C2(c1ccc(O)cc1)c1ccc(O)cc1`, for which the growth in the assay with T-47D breast is -18.8% (active); in the assay on BT-549 breast it was -35.9% (active); with MDA-MB-435 melanoma, 105%; in the assay on SW-620 colon it was 103%; in the assay on MCF7 breast it was 1.54% (active); in the assay on HCT-116 colon it was 68.7%. For the same molecule, the growth with HCC-2998 colon is 42.9%; in the assay with KM12 colon it was 60.1%.

In the case of `N#Cc1cccc(F)c1`, the growth in the assay with T-47D breast was 101%; in the assay with BT-549 breast it was 111%; with MDA-MB-435 melanoma, 105%; in the assay on SW-620 colon, 109%; in the assay on MCF7 breast, 112%; in the assay on HCT-116 colon, 106%. The growth in the assay on HCC-2998 colon was 118%; with KM12 colon, 110%.

Values taken from PubChem BioAssay (NCI).
